# Assay results as given in the supplement of paper PMC11150407.
# Where a name gives a salt, the structure may show the parent alone. The whole screen tested about 2,100 compounds, of which about 180 (8.6%) showed an effect of 50% or more. Only a selection was taken, and strong results are over-represented in it overall.
# System: MOLM1 and UCSD/AML1 (averaged)
# Test: cell viability relative to DMSO control (POC); higher = less growth inhibition
# Conditions: 1 µM; 72 h
# Protocol: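 Primary viability screen in the 3q26 EVI1-high AML cell lines MOLM1 and UCSD/AML1 (1.5e3 cells/well, 384-well), compounds at 1 uM for 72 h. ATP CellTiter-Glo read-out given as percent of viable cells over DMSO control (POC), averaged over duplicates. DMSO was the negative control and 5 uM etoposide the positive control. This mapping covers the MicroSource Spectrum and Selleck anticancer libraries (drug names).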
row,SMILES,cell viability
1,COC(=O)C(O)c1ccccc1 (stereo not drawn),106%
2,O=c1cc(-c2ccc(O)cc2)oc2cc(O[C@@H]3O[C@H](CO)[C@@H](O)[C@H](O)[C@H]3O[C@@H]3OC[C@](O)(CO)[C@H]3O)cc(O)c12,119%
3,COc1ccc2c(=O)c(CC(=O)O)coc2c1,98.6%
4,N=C(N)NC(=N)Nc1ccccc1,99.7%
5,O=C(O)c1nc2cc(Cl)c(Cl)cc2nc1O,98.3%
6,CC(C)CCC[C@@H](C)[C@H]1CC[C@H]2[C@@H]3CC[C@H]4C[C@H](O)CC[C@]4(C)[C@H]3CC[C@]12C,110%
7,Cc1ccc(S(=O)(=O)C=CC#N)cc1,1.01%
8,Cc1ccc(O)c([C@H](CCN(C(C)C)C(C)C)c2ccccc2)c1,92.5%
9,C=CC[S+]([O-])C[C@H](N)C(=O)O (mixture of isomers),89.6%
10,CCN(CC)C(=S)SSC(=S)N(CC)CC,5.82%
11,CCN(CC)C(=S)SSC(=S)N(CC)CC [Disulfiram (Antabuse)],1.33%
12,CC1=CC(=O)[C@H]2C(C)(C)CCC[C@]2(C)[C@@]1(O)CCc1ccoc1,110%
13,COC(=O)CC[C@@H](C)[C@H]1CC[C@H]2[C@@H]3[C@H](O)C[C@@H]4C[C@H](O)CC[C@]4(C)[C@H]3C[C@H](O)[C@]12C,95.2%
14,C[C@@H]1CCN(C(=O)CC#N)C[C@@H]1N(C)c1ncnc2[nH]ccc12,72.1%
15,O=C(O)c1cc(-c2ccc(F)cc2F)ccc1O,112%
16,CNC(=O)c1ccccc1Sc1ccc2c(/C=C/c3ccccn3)n[nH]c2c1 [Axitinib],19.1%
17,C[C@H]1CC2C3CCC4=CC(=O)C=C[C@]4(C)[C@@]3(F)[C@@H](O)C[C@]2(C)[C@@]1(O)C(=O)COP(=O)(O)O (stereo partly drawn),72.3%
18,COc1c(-c2coc3cc4c(cc3c2=O)CC(OC(C)=O)C(C)(C)O4)ccc2c1C=CC(C)(C)O2 (stereo not drawn),88.7%
19,Fc1cc(-c2cccc3ncc(-c4cnn(C5CCNCC5)c4)nc23)cc(F)c1CN1CCOCC1,24.6%
20,CCC(C(N)=O)c1ccccc1 (stereo not drawn),109%
21,COc1cc(O)ccc1C(C)=O,97.9%

row,SMILES,cell viability
1,CC(C)=CCC1=C(O)C(=O)c2ccccc2C1=O,118%
2,N[C@@H](CSCSC[C@H](N)C(=O)O)C(=O)O,99.3%
3,CC(=O)NCC(=O)N1[C@@H]2CC[C@H]1c1ccc(Nc3ncc(C(F)(F)F)c(NC4CCC4)n3)cc12,20.2%
4,CS(=O)(=O)c1cccc(CNc2nc(Nc3ccc4c(c3)CCC(=O)N4)ncc2C(F)(F)F)c1,83.3%
5,CN(c1ncccc1CNc1nc(Nc2ccc3c(c2)CC(=O)N3)ncc1C(F)(F)F)S(C)(=O)=O,58.6%
6,CC(=O)/C=C\[C@@H]1[C@@]2(C)CCCC(C)(C)C2CC[C@@]1(C)O (stereo partly drawn),99.2%
7,COc1cc2c(cc1OC)-c1c(oc3cc(O)cc(O)c3c1=O)CO2,103%
8,COC1=C(O)C(=O)c2c(cc3oc(C(C)=O)c(O)c3c2O)C1=O,86.8%
9,CCCCC(=O)Oc1ccccc1C(=O)O,115%
10,COC(=O)C[C@H]1C(C)(C)[C@@H](OC(C)=O)[C@@H]2CC3C4CC(=O)O[C@@H](c5ccoc5)[C@]4(C)CCC3[C@@]1(C)C2=O (stereo partly drawn),88.1%
11,CCCCOc1ccc(C(=O)CCN2CCCCC2)cc1,104%
12,Cc1cnc(Nc2ccc(OCCN3CCCC3)cc2)nc1Nc1cccc(S(=O)(=O)NC(C)(C)C)c1,13%
13,CC1(C)[C@@H](O)CC[C@]2(C)[C@H]3C(=O)C=C4[C@@H]5C[C@@](C)(C(=O)O)CC[C@]5(C)CC[C@@]4(C)[C@]3(C)CC[C@@H]12,95.5%
14,OCC(O)C(O)C(O)C(O)C(O)CO (stereo not drawn),102%
15,COc1ccc2c(c1)OC/C(=C/c1ccc(OC)c(OC)c1)C2=O,108%
16,COc1ccc2c(c1)OCC(Cc1ccc(OC)c(OC)c1)C2=O (stereo not drawn),112%
17,COc1ccc2c(c1)OC/C(=C\c1ccc(OC)c(O)c1)C2=O,18.3%
18,"COC(=O)[C@@H]1OC(=O)C2OC23[C@@]1(C)CCC1[C@]2(C)C(C[C@H](O)[C@]13C)C(C)(C)[C@H](OC(C)=O)C[C@@H]2OC(C)=O (stereo partly drawn) [7beta-HYDROXY-7-DESACETOXYKHIVORINIC ACID, METHYL ESTER]",111%
19,"COC(=O)C[C@H]1C(C)(C)C2(O)OC34CC2C(=O)[C@]1(C)C3CC[C@]1(C)C4=CC(=O)O[C@H]1c1ccoc1 (stereo partly drawn) [8beta-HYDROXYCARAPIN, 3,8-HEMIACETAL]",89%
20,CC(C)CC(NC(=O)OCC1c2ccccc2-c2ccccc21)C(=O)O (stereo in doubt),105%
21,COc1cccc2c1C(=O)c1c(O)c3c(c(O)c1C2=O)C[C@@](O)(C(=O)CO)C[C@@H]3O[C@H]1C[C@H](N)[C@@H](O)[C@H](C)O1 [Epirubicin Hydrochloride],1.66%

row,SMILES,cell viability
1,COc1cccc2c1C(=O)c1c(O)c3c(c(O)c1C2=O)C[C@@](O)(C(=O)CO)C[C@@H]3O[C@H]1C[C@H](N)[C@@H](O)[C@H](C)O1,5.86%
2,COc1cccc2c1C(=O)c1c(O)c3c(c(O)c1C2=O)C[C@@](O)(C(=O)CO)C[C@@H]3O[C@H]1C[C@H](N)[C@H](O)[C@H](C)O1,1.67%
3,CC(=O)[C@]1(O)Cc2c(O)c3c(c(O)c2[C@@H](O[C@H]2C[C@H](N)[C@H](O)[C@H](C)O2)C1)C(=O)c1ccccc1C3=O [Idarubicin HCl],1.49%
4,COc1cccc2c1C(=O)c1c(O)c3c(c(O)c1C2=O)C[C@@](O)(C(C)=O)C[C@@H]3O[C@H]1C[C@H](N)[C@H](O)[C@H](C)O1 [Daunorubicin HCl (Daunomycin HCl)],1.38%
5,COc1cccc2c1C(=O)c1c(O)c3c(c(O)c1C2=O)C[C@@](O)(C(=O)CO)C[C@@H]3O[C@H]1C[C@H](N)[C@H](O)[C@H](C)O1 [Doxorubicin (Adriamycin)],1.61%
6,COc1cccc2c1C(=O)c1c(O)c3c(c(O)c1C2=O)C[C@@](O)(C(C)=O)C[C@@H]3O[C@H]1C[C@H](N)[C@H](O)[C@H](C)O1,1.85%
7,CCCCCCCCCCCC[C@@H](C(=O)O)[C@H](C)C(=O)O,96%
8,Cc1cc(O)cc(=O)o1,112%
9,O=C1C=C(O)C(=O)c2ccccc21,92.9%
10,CC(=O)OCC(=O)[C@@]1(O)CC[C@H]2[C@@H]3C[C@H](C)C4=CC(=O)C=C[C@]4(C)[C@H]3[C@@H](O)C[C@@]21C [6alpha-METHYLPREDNISOLONE ACETATE],65%
11,CC(=O)O[C@]1(C)CC[C@@]23C[C@H]1C(C)(C)[C@@H]2CC[C@H]3C,107%
12,C[C@H]1CC[C@@H](C(C)(C)O)CC2=C1CC[C@@H]2C,94.4%
13,Oc1ccc2c(c1)OC[C@]1(O)Cc3cc(O)c(O)cc3[C@H]21,105%
14,COc1cc2ccc(=O)oc2cc1O,94.7%
15,CC1/C(=N/O)C[C@@H]2C[C@H]1C2(C)C (stereo partly drawn),102%
16,C[n+]1ccccc1C=NO,99.8%
17,COc1ccc(C2CC(=O)c3ccc(OC)cc3O2)cc1 (stereo not drawn),109%
18,N#Cc1c(O)c2c(-c3ccc(-c4ccccc4O)cc3)csc2[nH]c1=O,97.3%
19,COC(=O)[C@H]1[C@H]2C[C@H]3c4[nH]c5cc(OC)ccc5c4CCN3C[C@H]2C[C@@H](OC(=O)c2cc(OC)c(OC)c(OC)c2)[C@@H]1OC,111%
20,COC1=C[C@@H](C)[C@@H]2C[C@H]3OC(=O)C[C@H]4C(C)=C(OC)C(=O)[C@H]([C@@]2(C)C1=O)[C@@]34C,93.7%
21,CC(C)CC(=O)Nc1n[nH]c2c1CN(C(=O)C1CCN(C)CC1)C2(C)C,49.4%

row,SMILES,cell viability
1,O=c1[nH]cnc2nc[nH]c12,102%
2,CC1(C)CC[C@]2(C)CC[C@]3(C)C(=CC[C@@H]4[C@@]5(C)CC[C@H](O)C(C)(C)[C@@H]5CC[C@]43C)[C@@H]2C1 [beta-AMYRIN],91.8%
3,CC1(C)CNc2cc(NC(=O)c3cccnc3NCc3ccncc3)ccc21 [Motesanib Diphosphate],86.1%
4,CCCCC(CC)CN=C(N)N=C(N)NCCCCCCNC(N)=NC(N)=NCC(CC)CCCC (stereo not drawn),7.07%
5,O=C(O)[C@]1(O)C[C@@H](O)[C@@H](O)[C@H](O)C1,97.5%
6,C[C@@H]1CN(CC(=O)Nc2ccc3c(c2)Cc2cccc(-c4cc(=O)cc(N5CCOCC5)o4)c2S3)C[C@H](C)O1,88.5%
7,CCCCCC(=O)Cc1cc(O)cc(O)c1C(=O)Oc1cc(CC(=O)CCCCC)c(C(=O)O)c(OC)c1,87.8%
8,COc1c(-c2coc3cc4c(cc3c2=O)CC(O)C(C)(C)O4)ccc2c1C=CC(C)(C)O2 (stereo not drawn),82.2%
9,COc1ccc(CC(=O)c2ccc(O)cc2O)cc1,107%
10,O.O.O.O.O.O.O.O.O.O.O.O.O.O.O.O.O=S(=O)([O][Al])OC[C@H]1O[C@@](COS(=O)(=O)[O][Al])(O[C@H]2O[C@H](COS(=O)(=O)[O][Al])[C@@H](OS(=O)(=O)[O][Al])[C@H](OS(=O)(=O)[O][Al])[C@H]2OS(=O)(=O)[O][Al])[C@@H](OS(=O)(=O)[O][Al])[C@@H]1OS(=O)(=O)[O][Al],101%
11,COC(=O)C[C@H]1C(C)(C)[C@@H](OC(C)=O)[C@@H]2CC3=C4CC(=O)O[C@@H](c5ccoc5)[C@]4(C)CC[C@@H]3[C@@]1(C)C2=O,103%
12,COC(=O)c1c(C)cc(O)cc1O,98.5%
13,Cc1cc(C(C)(C)CC(C)(C)C)ccc1OCCOCC[N+](C)(C)Cc1ccccc1,88.2%
14,CCCCCCCCCCCCC[N+](C)(C)Cc1ccccc1,25.7%
15,CC(C)(C)CC(C)(C)c1ccc(OCCOCC[N+](C)(C)Cc2ccccc2)cc1,97.1%
16,Cc1ccc(C(C)C)cc2c(C)ccc1-2,84.7%
17,COc1ccc(-c2cc(=O)c3c(O)c(OC)c(OC)c(OC)c3o2)cc1OC,80.2%
18,O=C(Nc1ccccc1)Nc1ccccc1,87.7%
19,O=C(Nc1ccccc1)c1ccccc1O,97.1%
20,O=C(CCCCCCC(=O)Nc1ccccc1)NO [Vorinostat (SAHA)],22%
